Data as given in PubChem BioAssay (NCI).
This is part of a sample that, as a whole, favours compounds with a hit. Of some 79,000 tested, about 15% had one in any assay. Activity calls are given as the source filed them. No stated cut-off is given here; in the data, active means growth inhibition above about 70%; inactive means the rest.

Experiment: NCI Yeast Anticancer Drug Screen. Data for the bub3 strain (AID 167)
Conditions: S. cerevisiae bub3 mutant strain, at 11.0 µM, stronger effect = higher value
Summary of the method: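 Part of a panel of yeast mutants defective in DNA damage repair or cell cycle regulation. Each strain is grown with compound, and inhibition is calculated relative to solvent-treated cultures.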

SMILES | growth inhibition
COc1ccc(/C=C2\CCc3ccccc3C2=O)cc1OC | 51% (inactive)
O=Cc1ccccc1B(O)O | 81% (active)
CC(=O)CC[N+](C)(C)C | 16% (inactive)
O=C(O)[C@H]1[C@@H](C2CCCCC2)O[C@@H](C2CCCCC2)O[C@H]1C(F)(F)F | 3% (inactive)
CN(NC(=O)/C(=C/C=C/c1ccccc1)NC(=O)c1ccccc1)C1=C(Cl)C(=O)[N+](c2ccccc2)=CC1 | 33% (inactive)
CCCCOc1ccc(Nc2c3ccccc3nc3ccccc23)cc1 | 66% (inactive)
N#C/C(=C1C=C/C(=N\O)C(Cl)=C\1)c1ccccc1 | 4% (inactive)
COc1ccc(C(=O)OCCc2ccccc2)cc1 | 16% (inactive)
Cc1c2ccncc2c(C)c2c1oc1ccccc12 | 40% (inactive)
CCCC#CCOC(=O)c1cc([N+](=O)[O-])cc([N+](=O)[O-])c1 | 98% (active)
Nc1nc(Nc2ccccc2)nc(Nc2ccccc2)n1 | -8% (inactive)
COc1ccc(/C=C2\S/C(=N/Nc3nc(-c4ccccc4)cs3)NC2=O)cc1OC | 97% (active)
CC(O)CN1C(=O)c2cccc3cc([N+](=O)[O-])cc(c23)C1=O (stereo not drawn) | -11% (inactive)
Cn1c(COc2ccc(/C=N/NC(=O)CCC(=O)N/N=C/c3ccc(OCc4c[n+]5ccccc5n4C)cc3)cc2)c[n+]2ccccc12 | -6% (inactive)
COC1=C(N=[N+]=[N-])C(=O)c2ncccc2C1=O | 18% (inactive)
CCN(CC)c1ccc(N=Nc2cc(S(=O)(=O)O)ccc2O)c(O)c1 | 7% (inactive)
O=C1C(C(O)(C(F)(F)F)C(F)(F)F)CCC1C(O)(C(F)(F)F)C(F)(F)F (stereo not drawn) | 0% (inactive)
CN(C)CCNC(=O)c1cccc2nc3c(ccc4ccccc43)nc12 | 5% (inactive)
O=S(=O)(CCC[C@H]1[C@@H](CCOCc2ccccc2)C2CCCN1O2)c1ccccc1 (stereo partly drawn) | 2% (inactive)
CCC(C)/C(C)=N/NC(N)=O (stereo not drawn) | 0% (inactive)
Nc1c([N+](=O)[O-])cc2c3c(cccc13)CC2 | 14% (inactive)
CC1=Cc2ccc(C)cc2C(=O)C1=O | 2% (inactive)
C=Cc1c(C)c(O)cc2c1-c1ccc(O)c(C)c1CC2 | 5% (inactive)
NCC(O)CSCc1ccc(Cl)cc1 (stereo not drawn) | 1% (inactive)
C[n+]1c(-c2ccc(NC(=O)c3ccc(C(=O)Nc4ccc(-c5cn6ccccc6[n+]5C)cc4)cc3)cc2)cn2ccccc21 | 30% (inactive)
CNC(=O)OCc1c(COC(=O)NC)c(C)n(-c2ccc(Cl)c(Cl)c2)c1C | -21% (inactive)
[O-]c1c2cc(-[n+]3c(-c4ccccc4)cc(-c4ccccc4)cc3-c3ccccc3)cc1COCCOCCOCCOCCOC2 | -4% (inactive)
C[Si](C)(C)Cc1ccccc1C(=O)O | 2% (inactive)
